High-throughput results deposited in PubChem by several laboratories.
Only some compounds are listed: those with a hit (about 1.9% of all), similar ones and a draw of the others.
NCF1 inh = blocks human p47phox regulatory protein of NADPH oxidases; p47phox/p22phox peptide binding, fluorescence polarization, 2 h; inhibition, % at 24.7 µM; 220,000 compounds, 0.53% hits;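 active means inhibition above about 30%, limit read from the data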;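 further: 0% = p47phox with labelled peptide and 100% = labelled peptide alone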
HMGR II inh = blocks class II HMG-CoA reductase of Enterococcus faecalis | 190,000 compounds, 0.41% hits | inhibition, % at 10 µM | purified E. faecalis HMGR, NADPH absorbance 340 nm kinetic;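 active means inhibition above a set limit, the median over all tested compounds plus 3 SD, cut at about 9.5% in these data; inconclusive means no clear call, values can overlap the other calls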;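 further: enzyme runs in reverse so mevalonate oxidation gives rising NADPH absorbance; 0% = complete reaction with DMSO and 100% = background rate lacking mevalonate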
14-3-3 Bad PPI = disrupts binding of bovine 14-3-3 zeta to phospho-Bad peptide; P63103; TR-FRET 14-3-3zeta/Dy647-pBad peptide displacement, 1 h; inhibition, % at 21.7 µM; 220,000 compounds, 0.71% hits;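 active means inhibition above about 70%, limit read from the data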;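 further: 0% = full 14-3-3 plus peptide FRET controls and 100% = background without 14-3-3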
Target sequence (P63103 whole entry, looked up): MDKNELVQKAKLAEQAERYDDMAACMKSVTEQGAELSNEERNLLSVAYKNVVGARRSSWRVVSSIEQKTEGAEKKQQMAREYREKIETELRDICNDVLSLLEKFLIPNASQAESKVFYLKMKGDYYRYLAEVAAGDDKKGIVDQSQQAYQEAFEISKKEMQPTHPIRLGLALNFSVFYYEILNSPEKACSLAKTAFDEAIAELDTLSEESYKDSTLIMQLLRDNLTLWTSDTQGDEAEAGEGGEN
dFosB act-1 = mouse delta FosB homodimer activation; P13346; purified delta FosB, TAMRA-CDK5 oligo fluorescence polarization; percent of positive-control signal above neutral wells; activation, % at 25 µM; 340,000 compounds, 0.99% hits; AID 493131;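 active means mean activation above about 17%, with every replicate also reaching it, limit read from the data, passing the limit was not always enough; inconclusive means only one of the two conditions met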
Target sequence (P13346 whole entry, looked up): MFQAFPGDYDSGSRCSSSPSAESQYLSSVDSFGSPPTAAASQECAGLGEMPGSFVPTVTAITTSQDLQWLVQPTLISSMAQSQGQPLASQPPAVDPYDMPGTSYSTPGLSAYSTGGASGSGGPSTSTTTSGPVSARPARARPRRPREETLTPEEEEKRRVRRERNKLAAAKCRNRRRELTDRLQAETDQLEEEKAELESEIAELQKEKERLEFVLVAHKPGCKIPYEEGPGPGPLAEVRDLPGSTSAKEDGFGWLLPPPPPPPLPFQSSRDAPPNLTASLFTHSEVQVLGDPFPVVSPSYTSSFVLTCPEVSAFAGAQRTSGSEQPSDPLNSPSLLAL
dFosB act-2 = delta FosB (mouse) homodimer activation | purified delta FosB, TAMRA-CDK5 oligo fluorescence polarization; normalised: neutral wells 0, positive control 100 | shares compounds with dFosB act-1 | activation, % at 24.9 µM | 2,400 tested, under 10 active;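 active means highest replicate activation at or above 34% and every replicate reaching that threshold; inconclusive means meets only one of the two criteria; inactive means meets neither criterion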;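 further: higher polarization means more probe DNA bound by delta FosB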
* marks the source's active call; other numbers are inactive results; u = inconclusive; x = no result shown; [ ] = another dose, or the depositor's remark.

SMILES	NCF1 inh	HMGR II inh	14-3-3 Bad PPI	dFosB act-1	dFosB act-2
CC(=O)Nc1ccc(SCC(=O)c2c(N)n(Cc3ccccc3)c(=O)n(C)c2=O)cc1	7.9	x	0.5	17.0*	3.7
Cc1ccc(CNC(=O)c2ccc(N3CCC4(CC3)CC(c3cccc(Br)c3)=NO4)c(NC(=O)c3c(Cl)cccc3Cl)c2)cc1	x	x	x	24.1*	0.8
COCCCN1C(=O)C(O)=C(C(=O)c2ccco2)C1c1ccc(Br)cc1 (stereo not drawn)	x	1.3	x	-1.1	x
COc1cc(C(=O)NCc2nnc(SCC(=O)N3CCCCC3)o2)cc(OC)c1OC	-14.4	-3.9	-3.5	2.0	x
COC(=O)c1ccc(C(=O)Nc2ccc3nc(-c4cccnc4)[nH]c3c2)cc1	-9.0	-4.1	-19.8	46.9*	-0.7
COc1ccc(Cl)cc1NC(=O)c1nnn(CC(=O)Nc2ccc(OC)c(OC)c2)c1N	x	x	x	93.8*	1.6
COc1ccc(C)c2sc(NC(=O)c3cccc(N4C(=O)CCC4=O)c3)nc12	x	x	x	52.7*	6.8
Cc1ccc(C)c(NC(=O)Cn2cc(C(=O)C3CC3)c3ccccc32)c1	x	x	x	72.0*	0.2
Cc1ccc(-c2cc(C(=O)N/N=C/c3ccc(Cl)cc3)n[nH]2)o1	x	x	x	27.3*	0.7
COc1ccc(Br)cc1-c1noc(-c2ccccc2)n1	5.0	-2.2	-1.9	27.4*	u
COC(C)(C)c1cc(C(C)(C)C)nc(N)n1	-0.2	-1.6	x	-0.1	x
Cc1cc2ccccc2c(=O)n1CC(=O)Nc1ccc2c(c1)OCCO2	-5.7	1.1	-1.7	18.8*	0.4
Cc1ccc(/C=N/n2c(-c3cccc(Cl)c3)n[nH]c2=S)o1	-2.7	x	-2.4	x	x
COc1ccc(Cc2nnc(NC(=O)Nc3ccccc3F)s2)cc1	x	x	x	2.8	x
COc1ccc(NC(=O)COC(=O)c2ccc(-n3cnnn3)cc2)cc1Cl	x	x	x	34.7*	-15.4
O=C(CSc1nc2ccccc2c(=O)n1-c1ccccc1)c1c[nH]c2ccccc12	-10.7	-2.4	-4.4	28.6*	4.8
Cc1cc(C(=O)N/N=C/c2cccc(OC(=O)c3cccc(Br)c3)c2)n[nH]1	x	x	x	29.5*	2.9
O=C(Oc1cccnc1)c1cccc(Cl)c1	-15.1	-1.0	54.0	2.8	x
Cc1nn(-c2ccccc2)c(C)c1NC(=O)COC(=O)c1ccc(Cl)c(N)c1	x	x	x	-4.2	x
O=C(CCCc1ccccc1)Nc1nncs1	-7.0	-1.2	-6.0	1.2	x
O=C(NC(C(=O)N/N=C/c1cccc2ccccc12)c1n[nH]c(=O)c2ccccc12)c1ccccc1 (stereo not drawn)	-9.0	1.0	-5.2	27.5*	8.1
O=C(NC(C(=O)N/N=C/c1ccncc1)c1n[nH]c(=O)c2ccccc12)c1ccccc1 (stereo not drawn)	1.4	x	7.3	-12.3	x
COc1ccc(NC(=O)CNC(=O)Cn2c(C)cc3ccccc3c2=O)cc1OC	-11.6	6.6	-7.9	9.7	x
COc1cc(/C=N/NC(=O)c2cccc([N+](=O)[O-])c2)ccc1OCc1ccc(C)cc1	-39.8	-0.7	7.1	49.6*	4.5
CS(=O)(=O)N(CC(=O)Nc1cccc(F)c1)c1cccc([N+](=O)[O-])c1	-6.7	-6.5	1.5	-6.0	x
SMILES	NCF1 inh	HMGR II inh	14-3-3 Bad PPI	dFosB act-1	dFosB act-2
CC(C)Nc1nnc(SC(C)C(=O)Nc2ccc(N3CCOCC3)cc2)s1 (stereo not drawn)	x	x	x	-8.4	x
COc1ccc(NC(=O)c2cc(S(=O)(=O)N3CCS(=O)(=O)CC3)ccc2Cl)cc1	-19.4	-1.8	-19.6	51.9*	2.4
COc1cc(C2C(C#N)=C(N)N(c3cccnc3)C3=C2C(=O)CCC3)ccc1O (stereo not drawn)	-24.7	-4.3	-6.2	-3.3	x
Cc1cc(N2CC(=O)N(CCc3ccccc3)C(=O)C2)n2ncnc2n1	-16.6	9.0	2.4	-1.4	x
COC(=O)c1c(O)c2ccccc2[nH]c1=O	-32.3	-1.6	0.8	3.7	x
O=C(CSc1nnc(SCc2ccccc2Cl)s1)N/N=C/c1c[nH]c2ccccc12	-17.4	-9.4	-8.8	-1.6	x
COc1cccc(NC(=O)C(NCCC(C)C)c2ccccc2)c1 (stereo not drawn)	-30.2	0.6	-13.1	3.9	x
Cn1c(=O)oc2cc(S(=O)(=O)Nc3ccc4c(c3)OCO4)ccc21	-7.4	x	-3.0	-2.3	x
Cc1nn(Cc2c(Cl)cccc2Cl)c(C)c1NC(=O)c1sc2ccccc2c1Cl	-14.5	-2.4	14.8	40.5*	5.4
CC1CCN(c2nc3c(c(=O)n(C)c(=O)n3C)n2CCSc2nc3ccccc3o2)CC1	-3.9	-7.3	-5.7	x	x
CCOC(=O)C1CCCN(C(=O)CSc2ccccc2)C1 (stereo not drawn)	-1.7	1.1	3.5	-14.2	x
O=C(CSc1nc2ccccc2c(=O)n1-c1ccc(Cl)cc1)c1ccco1	0.3	-4.6	-13.5	52.8*	3.2
Cc1ccc(C(C)NC(=O)C23CC4CC(CC(C4)C2)C3)cc1 (stereo not drawn)	-3.9	1.4	0.8	0.7	x
O=C(Nc1nnc(Cc2c[nH]c3ccccc23)s1)c1ccc(Cl)cc1Cl	-28.7	2.3	-10.7	-12.2	x
CCN(CC)C(=O)CSc1nc(N)c(C#N)c(-c2cccs2)c1C#N	1.7	-0.8	1.1	4.6	x
Cc1nnc(NC(=O)c2ccc(-c3cccc(C(F)(F)F)c3)o2)s1	-9.2	1.8	18.6	30.4*	u
COc1cc(/C=N/NC(=O)c2ccccc2O)ccc1OCC(=O)Nc1ccccc1	x	x	x	27.5*	1.6
O=C(O)CCN1C(=O)/C(=C/c2ccc(-c3nc4ccccc4s3)o2)SC1=S	8.4	6.2	22.2	-13.1	x
CCOC(=O)Cn1c(=NC(=O)c2sc3ccccc3c2Cl)sc2cc(S(N)(=O)=O)ccc21	11.1	-6.5	79.2*[fluorescence artefact?]	91.5*	-3.6
O=C(CSc1nc(C2CC2)nc2c1cnn2-c1ccccc1)Nc1c[nH]c(=O)[nH]c1=O	-7.7	0.0	26.5	127.4*	2.7
COc1ccccc1C(=O)NNC(=O)C(=O)NC(C)C	21.5	0.7	-5.7	-3.6	x
CC(=O)Cc1nsc(NC(=O)c2ccc(-c3cccc(C(F)(F)F)c3)o2)n1	-17.6	-4.3	-7.5	-10.5	x
COc1ccc(Cl)cc1NC(=O)c1nnn(CC(=O)Nc2cc(C)cc(C)c2)c1N	x	x	x	102.8*	1.5
O=C(Cn1cnc2c(nnn2Cc2ccccc2F)c1=O)NCC1CCCO1 (stereo not drawn)	0.2	-1.9	-1.6	-2.4	x
O=C(COC(=O)C1CCN(S(=O)(=O)c2cccc3cccnc23)CC1)c1ccc([N+](=O)[O-])cc1	-8.9	-2.1	-2.2	-7.0	x
Cc1ccc(NC(=O)C2CC(=O)Nc3nc4ccccc4n32)c(C)c1 (stereo not drawn)	-10.5	x	0.4	47.4*	5.9
O=C(N/N=C/c1ccc2c(c1)OCO2)c1ccc(NC(=O)c2ccccc2Cl)cc1	x	x	x	22.6*	-4.7
Cc1ccc2nc(NC(=O)CN(C)S(=O)(=O)c3cccc4nsnc34)sc2c1	-1.6	-4.6	-2.7	20.6*	1.7
CCOC(=O)N1CCN(C(=O)c2ccccc2NC(=O)c2ccc(OC)cc2)CC1	-8.0	-0.8	6.7	2.9	x
C#CCOCCOCCOCCNc1nc(N2CCN(C(=O)[C@H](CCCCN)n3cc([C@@H](N)[C@H](C)CC)nn3)CC2)nc(N2CCN(C(=O)[C@H](CCCCN)n3cc([C@@H](N)CC(N)=O)nn3)CC2)n1	x	x	x	-1.5	x
